According to PubChem BioAssay (NCATS):
“And” between values parts separate entries of the source, which are not always exact repeats. Equal values may be shown once. Unmarked numbers belong to inactive results. Results filed as inconclusive are left out. Entries that show only a call come without a potency. The source made the active and inactive calls. Calls come from the whole dose curve; as a rule, active = well fitted curve in the direction sought with a large enough effect; inconclusive = small, poorly fitted or top-dose-only effect, or another doubt; inactive = no such curve, though single readings can be large; an effect the other way counts as inactive or inconclusive.

Key:
[1] = biological target: Cytochrome P450 2C9 (Homo sapiens) (UniProt P11712); experiment: qHTS Assay for Inhibitors and Substrates of Cytochrome P450 2C9 (AID 883); note: nearly all actives have a fitted effect of over 60% in size; note: potency is the fitted concentration of half-maximal effect
Sequence of Cytochrome P450 2C9 (Homo sapiens) (P11712 whole entry, looked up): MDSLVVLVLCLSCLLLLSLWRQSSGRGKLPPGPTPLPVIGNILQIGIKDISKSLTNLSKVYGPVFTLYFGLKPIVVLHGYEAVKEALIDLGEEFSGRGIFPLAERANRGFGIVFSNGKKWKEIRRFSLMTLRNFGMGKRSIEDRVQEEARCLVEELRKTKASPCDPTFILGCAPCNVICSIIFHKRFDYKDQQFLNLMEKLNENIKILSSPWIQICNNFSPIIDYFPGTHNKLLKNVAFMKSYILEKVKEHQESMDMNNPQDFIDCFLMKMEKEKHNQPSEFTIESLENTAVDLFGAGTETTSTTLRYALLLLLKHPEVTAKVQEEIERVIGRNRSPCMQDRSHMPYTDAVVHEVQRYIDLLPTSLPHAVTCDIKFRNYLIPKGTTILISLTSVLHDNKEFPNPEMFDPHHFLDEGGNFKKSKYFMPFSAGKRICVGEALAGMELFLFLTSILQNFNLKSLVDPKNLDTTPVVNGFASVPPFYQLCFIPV
Outline: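 Luminescent read-out of deoxyluciferin hydroxylation, normalized to 57uM sulphaphenazole (AC100). Reaction: 10nM enzyme, 100uM Luciferin-H (equal to KM), 25mM KPO4, 10 min compound preincubation, then 60 min with NADPH regeneration, both at 37C.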

[2] = biological target: Cytochrome P450 3A4 (Homo sapiens) (UniProt P08684); experiment: qHTS Assay for Inhibitors and Substrates of Cytochrome P450 3A4 (AID 884); note: nearly all actives have a fitted effect of over 50% in size; note: potency is the fitted concentration of half-maximal effect; for activity change, negative = inhibition: series mostly up to about 57 µM
Sequence of Cytochrome P450 3A4 (Homo sapiens) (P08684 whole entry, looked up): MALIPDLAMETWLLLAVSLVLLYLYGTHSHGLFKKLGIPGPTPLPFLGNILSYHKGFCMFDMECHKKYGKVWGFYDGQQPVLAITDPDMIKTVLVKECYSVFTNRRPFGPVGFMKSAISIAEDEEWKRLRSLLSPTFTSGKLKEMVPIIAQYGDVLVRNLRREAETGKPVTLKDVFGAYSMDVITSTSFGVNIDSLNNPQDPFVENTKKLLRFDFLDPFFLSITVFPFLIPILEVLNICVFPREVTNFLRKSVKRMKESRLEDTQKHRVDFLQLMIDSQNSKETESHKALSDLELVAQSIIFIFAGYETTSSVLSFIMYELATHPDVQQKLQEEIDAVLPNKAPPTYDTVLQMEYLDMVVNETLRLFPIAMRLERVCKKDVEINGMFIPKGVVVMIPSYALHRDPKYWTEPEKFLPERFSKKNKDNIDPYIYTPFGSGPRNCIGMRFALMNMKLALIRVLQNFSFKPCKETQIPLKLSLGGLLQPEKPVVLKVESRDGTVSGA
Outline: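 Luminescent readout of luciferin produced by CYP3A4 (20 nM) dealkylation of Luciferin-PPXE, 25 uM (its KM). NADPH-driven reaction ran 60 min at RT after 10 min compound preincubation; data scaled to 57 uM ketoconazole as 100% inhibition.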

[3] = biological target: Cytochrome P450 2C19 (Homo sapiens) (UniProt P33261); experiment: qHTS Assay for Inhibitors and Substrates of Cytochrome P450 2C19 (AID 899); note: nearly all actives have a fitted effect of over 60% in size; note: potency is the fitted concentration of half-maximal effect
Sequence of Cytochrome P450 2C19 (Homo sapiens) (P33261 whole entry, looked up): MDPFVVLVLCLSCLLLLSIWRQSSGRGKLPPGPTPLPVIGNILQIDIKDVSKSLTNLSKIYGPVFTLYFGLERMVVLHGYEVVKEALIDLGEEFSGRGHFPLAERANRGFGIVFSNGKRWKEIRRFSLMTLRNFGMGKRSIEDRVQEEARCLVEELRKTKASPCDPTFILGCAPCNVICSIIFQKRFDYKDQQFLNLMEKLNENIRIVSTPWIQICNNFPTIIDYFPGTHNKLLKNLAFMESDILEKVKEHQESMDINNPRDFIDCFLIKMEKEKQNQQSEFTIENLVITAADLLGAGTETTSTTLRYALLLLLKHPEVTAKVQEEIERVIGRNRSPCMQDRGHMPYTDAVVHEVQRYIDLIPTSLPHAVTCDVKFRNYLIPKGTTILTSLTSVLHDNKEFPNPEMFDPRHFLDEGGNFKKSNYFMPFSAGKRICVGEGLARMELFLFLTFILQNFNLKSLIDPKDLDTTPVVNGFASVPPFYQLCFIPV
Outline: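 Luminescence readout of luciferin formed from 10uM Luciferin-H EGE (KM level) by 5 nM CYP2C19 in 50mM KPO4. 60 min NADPH-driven reaction at 37C after 10 min compound preincubation; data scaled to 57uM ketoconazole inhibition.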

[4] = biological target: Cytochrome P450 2D6 (Homo sapiens) (UniProt P10635); experiment: qHTS Assay for Inhibitors and Substrates of Cytochrome P450 2D6 (AID 891); note: nearly all actives have a fitted effect of over 60% in size; note: potency is the fitted concentration of half-maximal effect;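 for activity change, negative = inhibition: luciferin methyl ether substrate demethylated by CYP2D6 with NADPH regeneration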
Sequence of Cytochrome P450 2D6 (Homo sapiens) (P10635 whole entry, looked up): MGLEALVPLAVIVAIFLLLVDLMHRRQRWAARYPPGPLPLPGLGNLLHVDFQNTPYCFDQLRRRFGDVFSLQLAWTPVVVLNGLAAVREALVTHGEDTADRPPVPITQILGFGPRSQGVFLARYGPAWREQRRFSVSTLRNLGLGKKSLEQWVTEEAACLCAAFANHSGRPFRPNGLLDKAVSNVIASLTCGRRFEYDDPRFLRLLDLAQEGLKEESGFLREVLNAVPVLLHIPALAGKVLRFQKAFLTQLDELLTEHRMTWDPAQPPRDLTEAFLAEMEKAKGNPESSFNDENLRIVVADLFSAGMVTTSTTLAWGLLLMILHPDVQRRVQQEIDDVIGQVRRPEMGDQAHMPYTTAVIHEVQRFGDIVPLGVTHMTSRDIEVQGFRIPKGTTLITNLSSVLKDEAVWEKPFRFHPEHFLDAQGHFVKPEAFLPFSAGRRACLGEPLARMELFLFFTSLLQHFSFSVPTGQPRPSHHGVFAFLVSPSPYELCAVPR
Outline: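 Luminescent read-out of luciferin formed by 5 nM human CYP2D6 demethylating 30 uM Luciferin-ME EGE (Km level) over 60 min at room temperature after NADPH regeneration addition. Data normalized to full inhibition by 1.43 uM quinidine.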

[5] = biological target: Cytochrome P450 3A4 (Homo sapiens) (UniProt P08684); experiment: qHTS Assay for Activators of Cytochrome P450 3A4 (AID 885); note: nearly all actives have a fitted effect of over 65% in size
Outline: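 Luminescent readout of luciferin formed from 25 uM Luciferin-PPXE (KM level) by 20 nM CYP3A4 in 200 mM KPO4, with 60 min NADPH-driven reaction at room temperature after 10 min compound exposure. Ketoconazole (57 uM) defined 100% inhibition.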

Compound	Potency [1]	activity change, negative = inhibition [2]	Potency [3]	Potency [4]	Potency [2]	activity change, positive = activation [5]
COC(=O)C1C(C)OC(=O)NC1c1ccccc1 (centres undefined)	inactive	-16.6% [at 11.4 µM]	inactive	–	–	–
CCN1C(C)=C(C(=O)OC)C(c2ccccc2)N2C(=O)[C@](O)(C(=O)OC)CC(C(C)=O)=C12 (some centres undefined)	inactive	-13.9% [at 11.4 µM]	inactive	inactive	–	–
Cc1ccc(OC2C(O)COC2/C=C/C#Cc2ccc(C(C)(C)C)cc2)cc1 (centres undefined)	inactive	-23% [at 11.4 µM] and -25.5% [at 11.4 µM]	inactive	inactive	–	–
CCCCCCC/C=C/C1=CC2(C)CC1(C)C(CCCCCCC)CC2=O (centres undefined)	inactive	-15% [at 11.4 µM]	inactive	inactive	–	–
Cc1cc(F)ccc1OC1C=CC(c2ccc3c(c2)OCO3)OC1CO (centres undefined)	3.16 µM (active)	–	inactive	–	3.16 µM (active)	–
CO[C@H]1COC(=O)C/C=C\[C@H](C)[C@@H](OC)COC(=O)[C@@H](C)COC(=O)C/C=C\[C@@H]1C	2.51 µM (active)	–	–	–	–	-56.2% [at 11.4 µM]
CC12C=C(/C=C/CCc3ccco3)C(C)(C1)C(CCc1ccco1)CC2=O (centres undefined)	inactive	-9.62% [at 11.4 µM]	inactive	–	–	–
CC1(C)Oc2cc3c(cc2O1)OC(C)(C)O3	inactive	-26.4% [at 11.4 µM]	inactive	inactive	–	–
COC(=O)NC(c1ccco1)[C@@]1(C(=O)OC)CCCC1=O (some centres undefined)	inactive	-10.6% [at 11.4 µM]	inactive	inactive	–	–
COc1ccc(-c2ccccc2C2NC(C(=O)O)CCC2C)cc1 (centres undefined)	inactive	–	inactive	inactive	–	-42% [at 11.4 µM]
COC(c1ccccc1Br)C(C)/C=C/CCO (centres undefined)	inactive	–	–	inactive	–	-47.9% [at 11.4 µM]
CCN1C(C)=C(C(=O)OC)C(c2ccccc2)N2C(=O)[C@](O)(C(=O)OC)C(c3ccccc3)C(C(C)=O)=C12 (some centres undefined)	inactive	–	inactive	inactive	–	-59.7% [at 11.4 µM]
COC(=O)C/C=C/C(C)C(OCc1cccc(Br)c1)C(C)C(OC)C1CCCCC1 (centres undefined)	2.51 µM (active)	–	–	inactive	–	-58% [at 11.4 µM]
COC(=O)C1=C(C)N(Cc2ccccc2)C2=C(C(C)=O)C[C@@](O)(C(=O)OC)C(=O)N2C1c1ccccc1 (some centres undefined)	inactive	–	inactive	inactive	–	-45.3% [at 11.4 µM] and -48.2% [at 11.4 µM]
CC(C)=NOCc1cccc(-c2cc(-c3ccccc3)no2)c1	3.98 µM (active)	–	–	–	–	-40.1% [at 11.4 µM]
COC(=O)NC(c1ccco1)[C@]1(C(C)=O)CCCC1=O (some centres undefined)	inactive	–	inactive	inactive	–	-35.9% [at 11.4 µM]
CCCCCCC1=Cc2cc(OC)c(OC)cc2C(C(C(C)=O)C(=O)OC)O1 (centres undefined)	inactive	–	3.16 µM (active)	inactive	–	-57.6% [at 11.4 µM]
CCOC(=O)OCC1OC(C#Cc2ccc(C)cc2C)C=CC1OC(=O)OCC (centres undefined)	inactive	–	inactive	inactive	–	-58.4% [at 11.4 µM]
C=C(C)C(O)/C=C/C=C/c1ccccc1 (centres undefined)	inactive	–	inactive	inactive	–	-32.8% [at 11.4 µM]
COCOc1cc(OC)ccc1C(=O)/C=C\c1ccc2c(c1)OCO2	2.51 µM (active)	–	–	3.98 µM (active)	–	-101% [at 11.4 µM]
CC1CCC2C(=O)N3C(CCC(C)[C@@H]3c3ccc(Br)cc3)C(=O)N2C1c1ccc(Br)cc1 (some centres undefined)	3.16 µM (active)	–	–	inactive	–	-48.7% [at 11.4 µM]
COc1ccc(-c2nc3c(c4c2CC(C)OC4)CN(CCC(C)C)CC3)cc1 (centres undefined)	inactive	–	inactive	inactive	–	-50.4% [at 11.4 µM]
CCCNC(=O)OC[C@@H]1O[C@H](CCO/N=C\c2ccc(C(=O)N3[C@H](c4ccc(C)cc4)[C@@H](C)CC[C@H]3C(=O)OC)cc2)C=C[C@@H]1Oc1ccc(OC)cc1	3.98 µM (active)	–	–	–	–	-51.6% [at 11.4 µM]
CCOC(=O)OCC1OC(c2ccccc2)C=CC1Oc1cccc(N(C)C)c1 (centres undefined)	inactive	–	–	inactive	–	-50.1% [at 11.4 µM]
COc1cccc([C@@H]2Oc3ccc(Br)cc3C(=O)[C@H]2O)c1	2.51 µM (active)	–	3.16 µM (active)	3.16 µM (active)	–	-74.4% [at 11.4 µM]
CCCCCCC#CC1C=CC(Oc2ccc(C=O)cc2)C(CO)O1 (centres undefined)	inactive	–	–	inactive	–	-35.2% [at 11.4 µM]
